DT40 TDP1 no CPT: qHTS for Inhibitors of human tyrosyl-DNA phosphodiesterase 1 (TDP1): qHTS in cells in absence of CPT | DT40 Tdp1-/- hTDP1 cells, no CPT, ATP luminescence, 48 h | Potency, µM (top dose mostly 46.2 µM), for inactives: at the top dose activity change, negative = growth inhibition, most hits filed as inhibitors | 15% of 420,000 active | AID 686978, 2013; note: % is set by controls: 0 for no effect and ±100 for the full control effect; nearly all actives have a fitted effect of over 55% in size
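Stably hTDP1-transfected Tdp1-null chicken DT40 cells were treated with library compounds minus camptothecin and grown for at least 48 hr at 37 °C, after which cellular ATP was quantified by luminescence.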
HepG2 viability: counter-screen for TGF-b inhibitors: cytotoxicity in HepG2 cells; HepG2 CAGA-GFP viability, ATP luminescence, 18 h; Potency, µM (series often up to 46.1 µM), for the others: at the top dose activity change, negative = cytotoxicity, hits mostly cytotoxic; 0.76% of 410,000 active; AID 588856
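CellTiter-Glo luminescence gave cytotoxicity after 18 hours at 37 degrees C. The cells were HepG2 CAGA-GFP in 1% FBS DMEM, stimulated with 500 pg/mL TGF-beta after compound addition. %Activity was normalised to no-cell wells (complete cell-killing) and DMSO (no toxicity), and curves were fitted and classified.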
HT1080-NT tox: kills 2HG-producing HT-1080-NT fibrosarcoma cells; 1.6% of 360,000 active; Potency, µM (series often up to 46.1 µM), inactives show at the top dose activity, negative = less viability, most hits filed as cytotoxic; HT-1080-NT fibrosarcoma viability, CellTiter-Glo ATP luminescence, 48 h;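 note: NT is the 2HG producing partner of a matched IDH1 knockdown line; 0% = DMSO-treated cells and -100% = media-only wells without cells; nearly all actives have a fitted effect of over 55% in size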
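HT-1080-NT; 750 cells/well; 5% FBS RPMI; 48 h compound, 37 degrees C; CellTiter-Glo luminescence; curve fitting and curve-class assignment.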
DT40 TDP1 CPT: DT40-hTDP1 cell growth loss with CPT | chicken DT40 Tdp1-/-;hTDP1 cells + 20 nM CPT, ATP luminescence, 48 h | Potency, µM (doses to about 46.2 µM), for the others: top-dose activity change, negative = growth inhibition, actives largely listed as inhibitors | 12% of 420,000 active | AID 686979; note: % is set by controls: 0 for no effect and ±100 for the full control effect; nearly all actives have a fitted effect of over 55% in size
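Cell growth measured by CellTiter-Glo luminescence after a minimum 48 h, 37 C compound exposure with 20 nM CPT in Tdp1-knockout DT40 cells stably expressing hTDP1, seeded 400/well; qHTS titration format.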
TGFb inhibitor: TGF-b pathway inhibition; AID 588855; Potency, µM (titrated, usually from 46.1 µM), inactives show at the top dose activity, negative = inhibition, usual class: inhibitors; HepG2 CAGA-GFP TGF-b/SMAD3 reporter, GFP fluorescence, 18 h; TGF-beta stimulated, 500 pg/mL final; 1.2% of 410,000 active; note: % is set by controls: 0 for no effect and ±100 for the full control effect; nearly all actives have a fitted effect of over 65% in size
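HEPG2 CAGA-GFP reporter cells (1000/well, DMEM with 1% FBS) received compounds, then recombinant TGF-beta at 500 pg/mL final for 18 hours at 37 degrees C. Per-cell GFP summed per well was normalised to unstimulated and stimulated DMSO controls before curve fitting.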
HT1080 IDH1KD tx: toxicity to HT-1080 IDH1 knockdown cells (counter line). HT-1080 IDH1 knockdown viability, ATP luminescence, 48 h. Potency, µM (doses to about 46.1 µM), for inactives: at the top dose activity, negative = toxicity, hits mostly cytotoxic. 2% of 360,000 active. AID 686971;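 note: 0% = DMSO wells and -100% = cell-free medium wells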
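Viability of IDH1-knockdown HT-1080 fibrosarcoma cells was assessed by CellTiter-Glo after 48 h at 37 °C with titrated compound; concentration-effect curves were classified by fit quality and response size.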
Active calls of the source: *; ? = inconclusive; nt = no result given; ! = a repeat was not active; [ ] = remark or other dose. In the library only some 17% were active in any assay of this set; here they are far more common. Calls come from the whole dose curve; as a rule, active = well fitted curve in the direction sought with a large enough effect; inconclusive = small, poorly fitted or top-dose-only effect, or another doubt; inactive = no such curve, though single readings can be large; an effect the other way counts as inactive or inconclusive. Potency is the fitted concentration of half-maximal effect.

SMILES | DT40 TDP1 no CPT | HepG2 viability | HT1080-NT tox | DT40 TDP1 CPT | TGFb inhibitor | HT1080 IDH1KD tx
COC(=O)c1ccc2nc(-c3ccc(Cl)cc3)c(Cc3ccsc3)n2c1 | 12µM* | nt | 13% | ? | nt | 17%
COc1ccc(Br)c(C=O)c1OS(=O)(=O)c1ccc(C)cc1 | ? | -7% | -3% | ? | 0% | ?
COc1ccc(C(=O)c2c(-c3cccc(C)c3)oc3ccc(N4CCOCC4)cc23)cn1 | 15µM* | -16% | -12% | ? | -10% | -21%
CCOC(=O)NN=C1c2ccccc2-c2ccccc21 | ? | -21% | -9% | ? | 4% | -19%
O=c1[nH]cnc2c1ncn2[C@H]1CC[C@@H](CO)O1 | 12µM*! | 15% | 30% | 9.2µM*! | -1% | 14%
CCn1cc(C(=O)NCCc2ccc(OC)c(OC)c2)c(=O)c2cc(S(=O)(=O)N3CCc4ccccc4C3)ccc21 | 26µM* | -18% | nt | ? | ? | nt
Cc1cc2nc(-c3ccc(SCc4ccc(C(=O)O)cc4)nc3)[nH]c2cc1C | ? | 4% | ? | ? | -6% | ?
CCc1nc2ccc(C(=O)NCc3ccc(OC)cc3)cn2c1N(C)C(=O)Cc1ccccc1 | 21µM* | -29% | 14% | ? | -3% | -1%
Cc1oc(-c2ccccc2NC(=O)c2cccnc2)nc1CNC(=O)c1ccc(N(C)C)cc1 | -16% | nt | nt | 1% | nt | nt
O=C(COC(=O)c1ccc(Cl)c(S(=O)(=O)N2CCCCC2)c1)NCC1CCCO1 (centres undefined) | 0% | 8% | 12% | -2% | 11% | 8%
O=C(Cn1nc(-c2ccccc2)c2ccccc2c1=O)Nc1ccc(O)cc1 | -3% | -1% | 28% | -4% | 6% | 4%
CCCc1cc(=O)n2[nH]c(NC(=O)c3ccccc3Cl)nc2n1 | -7% | 5% | nt | -14% | -2% | nt
CC(C)C[C@H](NC(=O)c1nc[nH]c1C(=O)N[C@@H](CC(C)C)C(=O)OC(C)(C)C)C(=O)OC(C)(C)C | ? | -3% | ? | 23µM* | ? | ?
CCc1nc2ccc(C(=O)NCCOc3ccc(OC)cc3)cn2c1N(CC)Cc1ccc(OC)c(OC)c1 | 21µM* | -40% | -29% | 21µM* | ? | -10%
CC(Oc1ccc(O)cc1)(P(=O)(O)O)P(=O)(O)O | -9% | nt | nt | 25% | nt | nt
CN(C)CCCNC(=O)c1ccc(Cl)c(S(=O)(=O)N(C)c2ccccc2)c1 | -16% | -3% | 2% | -36% | 4% | -1%
COc1ccc(C(N)=O)cc1NC(=O)CC(O)(C(F)(F)F)C(F)(F)F | ? | -16% | 2% | 15µM* | 1% | 0%[9.24 µM]
CCc1nc(CN2CCN(c3cc(C(F)(F)F)ccn3)CC2)c(C)[nH]1 | 16µM* | -25% | -14% | 23µM* | -14% | -2%
COc1ccc(CC(=O)Nc2cccc(-c3cn4ccccc4n3)c2)cc1 | ? | -17% | 5% | ? | 4% | 3%
CC1=C(c2ccc(Cl)cc2)S(=O)(=O)NC1=NCCCN1CCN(c2cc(C)ccc2C)CC1 | 5.2µM* | -38% | nt | 2.6µM* | -28% | nt
Fc1ccccc1N1CCN(C2CCCN(Cc3cccc(C(F)(F)F)c3)C2)CC1 (centres undefined) | 16µM* | -40% | -25% | ? | ? | -4%
